# PubChem BioAssay
# Active and inactive are the calls of the source. Cut-off read from the data, not from the text of the source, unless noted: active = inhibition above about 80%; inactive = the rest.
# Tests used:
# [1] = viability loss with induced miR-34 in A549 – imaging, A549 dox-inducible miR-34, nuclei and caspase counts, primary screen (AID 1347080;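 active = compounds whose cell count with miR-34 switched on is under 0.7 times the count with it off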); conditions: A549 miR-34 inducible, Hoechst nuclei count, 48 h
# [2] = MELAS cybrid and Rieske KO viability enhancers – cell-based, MELAS cybrids, Rieske KO mouse fibroblasts, CellTiter-Glo, primary screen (AID 1508586;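 active = mean z-score across replicates of 1.96 or higher in either the MELAS or the Rieske mutant cell line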;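 note: z relative to plate mean and SD of compound and empty wells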); conditions: low glucose
# [3] = growth inhibition, single agent or in combination, cell-based, chromothripsis tumors, cisplatin or BGB combos (AID 1671449); conditions: LFS_MB_P medulloblastoma cells;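 note: cells exposed for 96 hours; 0% = vehicle DMSO and 100% = killing by high DMSO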
# [4] = growth inhibition, single agent and combos, cell-based, chromothripsis tumors, cisplatin or BGB combos (AID 1671450); conditions: HDN33 neuroblastoma cells, stronger effect = higher value;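 note: cells exposed to compound for four days; 0% = vehicle DMSO and 100% = cell killing by high DMSO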
# [5] = growth inhibition, single agents and combos, ICB984, cell-based, cisplatin or BGB combos, synergistic combos for chromothripsis tumors (AID 1671451; call rule not given here;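 note: cells exposed for 96 hours before readout; 0% = vehicle DMSO and 100% = killing by high DMSO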); conditions: ICB984 medulloblastoma cells, drug combinations, stronger effect = higher value
# [6] = growth inhibition, single agents and combos, LFS_MB_1R, cell-based, cisplatin or BGB combos, synergistic combos for chromothripsis tumors (AID 1671452); conditions: LFS_MB_1R medulloblastoma cells, stronger effect = higher value;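 note: cells exposed for 96 hours before readout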
# [7] = growth inhibition, single agents and combos, HTB85, cell-based, BGB or cisplatin IC20 combos, synergistic combos for chromothripsis tumors (AID 1671453); conditions: HTB85 osteosarcoma cells, drug combinations, stronger effect = higher value;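 note: cells exposed for 96 hours before readout; 0% = vehicle DMSO and 100% = high DMSO killing control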
# [8] = growth inhibition, single agents and combos, CRL2098, cell-based, BGB or cisplatin IC20 combos, synergistic combos for chromothripsis tumors (AID 1671454); conditions: CRL2098 osteosarcoma cells, drug combinations, stronger effect = higher value;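 note: cells exposed for 96 h before readout; 0% = vehicle DMSO and 100% = killing by high DMSO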
# [9] = growth inhibition, single agents and combos, HD-MB03, cell-based, BGB or cisplatin IC20 combos, synergistic combos for chromothripsis tumors (AID 1671455; in the data active = inhibition above about 83%;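 note: 0% = vehicle DMSO and 100% = high DMSO as cytotoxic control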); conditions: HD-MB03 medulloblastoma cells, stronger effect = higher value
# [10] = growth inhibition, single agents and combos, UWB1.289, cell-based, BGB or cisplatin combos, synergistic combos for chromothripsis tumors (AID 1671456); conditions: UWB1.289 ovarian carcinoma cells, stronger effect = higher value;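 note: cells exposed to compound for four days; 0% = vehicle DMSO and 100% = killing by high DMSO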
# [11] = growth inhibition, single agents and combos, LFS_MB_2R, cell-based, cisplatin combos, synergistic combos for chromothripsis tumors (AID 1671457); conditions: LFS_MB_2R medulloblastoma cells, stronger effect = higher value;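 note: cells exposed to compound for four days before readout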
# [12] = growth inhibition, MDA-MB-436, cell-based, BGB or cisplatin combos, synergistic combos for chromothripsis tumors (AID 1671458; call rule not given here;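 note: cells exposed for 96 hours; 0% = vehicle DMSO and 100% = killing by high DMSO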); conditions: MDA-MB-436 breast carcinoma growth inhibition, drug combinations, stronger effect = higher value
# [13] = UWB1.289_BRCA1 ovarian cancer growth, cell-based, BGB or cisplatin combinations (AID 1671459); conditions: UWB1.289 BRCA1 ovarian carcinoma, drug combinations, stronger effect = higher value
# [14] = drug combination toxicity in non-malignant astrocytes – cell-based, BGB or cisplatin IC20 combos, cytotoxicity control for chromothriptic childhood tumor combination screen (AID 1671460); conditions: Human astrocytes, viability inhibition, drug combinations, at 0.5 µM, stronger effect = higher value;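 note: cells exposed to compounds for 96 hours before viability readout; 0% = vehicle and 100% = killing control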
# [15] = BT084 cell growth, single and combined drugs, ICGC_MB145, cisplatin and BGB IC40 combos (AID 1671461); conditions: BT084 medulloblastoma cells, drug combinations, stronger effect = higher value;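 note: cells exposed to drugs for 96 hours; 0% = vehicle DMSO and 100% = high DMSO full killing control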
# [16] = RCMB18 cell growth, single agent and combined, cisplatin and BGB IC40 combos (AID 1671462); conditions: RCMB18 medulloblastoma cells, stronger effect = higher value;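 note: cells exposed to compound for four days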
# [17] = CRL1545 cell growth, single agent and combined, cisplatin and BGB IC20 combos (AID 1671464); conditions: CRL1545 osteosarcoma cells, stronger effect = higher value;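 note: cells exposed to compound for 96 hours before readout; 0% = vehicle DMSO and 100% = high DMSO killing control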
# [18] = measured here: combination with BGB IC40, at 0.05 µM
# [19] = measured here: with BGB IC20 combination, at 0.5 µM
# [20] = measured here: with cisplatin IC20 combination, at 0.5 µM
# [21] = measured here: combination with cisplatin, at 0.5 µM
# [22] = measured here: combination with cisplatin, at 5 µM
compound,measurement,setting,value
Cc1cc(C#N)cc(C)c1Oc1nc(Nc2ccc(C#N)cc2)nc(N)c1Br,fold change,"[1]; stronger effect = lower value, cell number ratio, induced over uninduced",0.85 (inactive)
same,fold change,[1]; measured here: relative caspase fold change +Dox/-Dox,2.01
same,cell count,"[1]; measured here: total cells with miR-34 induction, stronger effect = lower value",3910
same,cell count,[1]; measured here: total cells without miR-34 induction,4600
same,z-score,"[2]; MELAS cybrid survival, CellTiter-Glo 48 h, stronger effect = higher value",0.252 (inactive)
same,z-score,"[2]; Rieske KO mouse fibroblast survival, CellTiter-Glo 72 h",-0.21
same,inhibition,"[3]; at 0.5 µM, stronger effect = higher value",-6.54% (inactive)
same,inhibition,"[3]; measured here: combination with BGB IC20, at 0.005 µM",-10%
same,inhibition,"[3]; measured here: combination with BGB IC40, at 0.005 µM",-30.6%
same,inhibition,[3]; [18],-26%
same,inhibition,"[3]; measured here: combination with cisplatin, at 0.5 µM, stronger effect = higher value",-19.3%
same,inhibition,"[3]; measured here: combination with cisplatin, at 5 µM, stronger effect = higher value",-60.9%
same,inhibition,"[4]; BGB combo, at 5 µM",-14.1%
same,inhibition,[4]; at 0.5 µM,-5.11% (inactive)
same,inhibition,"[4]; cisplatin combo, at 5 µM",-9.1%
same,inhibition,[4]; [19],-9.33%
same,inhibition,[4]; [20],0.249%
same,inhibition,"[4]; single agent, at 5 µM",-3.14%
same,inhibition,"[5]; BGB IC20 combo, at 0.005 µM",-6.67%
same,inhibition,"[5]; BGB IC40 combo, at 0.005 µM",-12.8%
same,inhibition,"[5]; BGB IC40 combo, at 0.05 µM",-9.57%
same,inhibition,[5]; at 0.5 µM,-33.3% (inactive)
same,inhibition,"[5]; cisplatin combo, at 0.05 µM",-12.6%
same,inhibition,"[5]; cisplatin combo, at 0.5 µM",-45.3%
same,inhibition,"[5]; cisplatin combo, at 5 µM",-4.46%
same,inhibition,"[5]; measured here: 5 uM single agent, at 5 µM",-18.9%
same,inhibition,[6]; at 0.5 µM,-14.8% (inactive)
same,inhibition,[6]; [18],-38.9%
same,inhibition,[6]; [21],-11.1%
same,inhibition,[6]; [22],-7.4%
same,inhibition,[7]; at 0.5 µM,-2.4% (inactive)
same,inhibition,"[7]; measured here: with BGB IC20, at 0.5 µM",-12.9%
same,inhibition,"[7]; measured here: with BGB IC20, at 5 µM",-34.8%
same,inhibition,"[7]; measured here: with cisplatin IC20, at 0.5 µM",-9.12%
same,inhibition,"[7]; measured here: with cisplatin IC20, at 5 µM",-37.6%
same,inhibition,"[7]; single agent, at 5 µM",-5.74%
same,inhibition,[8]; at 0.5 µM,-46.8% (inactive)
same,inhibition,"[8]; measured here: combination with BGB at IC20, at 0.5 µM",-26.7%
same,inhibition,"[8]; measured here: combination with cisplatin at IC20, at 0.5 µM",-48.1%
same,inhibition,[9]; at 0.5 µM,-1.6% (inactive)
same,inhibition,"[9]; measured here: combo with BGB at IC20, at 0.5 µM",6.5%
same,inhibition,"[9]; measured here: combo with cisplatin at IC20, at 0.5 µM",-1.27%
same,inhibition,[10]; at 0.5 µM,1.48% (inactive)
same,inhibition,"[10]; measured here: inhibition with BGB combination, at 0.05 µM",-24.8%
same,inhibition,"[10]; measured here: inhibition with cisplatin combination, at 0.05 µM",0.893%
same,inhibition,[11]; at 0.5 µM,-10.7% (inactive)
same,inhibition,[11]; [21],-24.9%
same,inhibition,[11]; [22],-73.7%
same,inhibition,[12]; at 0.5 µM,-26.8% (inactive)
same,inhibition,"[12]; measured here: BGB combination, at 0.5 µM",-22.5%
same,inhibition,"[12]; measured here: BGB combination, at 5 µM",-28.6%
same,inhibition,"[12]; measured here: cisplatin combination, at 0.5 µM",-43.6%
same,inhibition,"[12]; measured here: cisplatin combination, at 5 µM",-39.5%
same,inhibition,"[13]; BGB combination, concentration series, at 5 µM",11.2%
same,inhibition,[13]; at 0.5 µM,1.32% (inactive)
same,inhibition,"[13]; cisplatin combination, concentration series, at 5 µM",2.3%
same,inhibition,[14],3.72% (inactive)
same,inhibition,[14]; measured here: combo with BGB IC20,14%
same,inhibition,[14]; measured here: combo with cisplatin IC20,-7.51%
same,inhibition,[15]; at 0.5 µM,-18% (inactive)
same,inhibition,"[15]; cisplatin combination, at 0.5 µM",-20.9%
same,inhibition,"[15]; cisplatin combination, at 5 µM",-30.7%
same,inhibition,"[15]; measured here: BGB IC40 combination 0.05 uM, at 0.05 µM",7.73%
same,inhibition,"[15]; single agent, at 5 µM",-20.3%
same,inhibition,[16]; at 0.5 µM,-32.5% (inactive)
same,inhibition,"[16]; cisplatin combo, at 5 µM",-24.1%
same,inhibition,"[16]; measured here: BGB IC40 combination, at 0.05 µM",-39.7%
same,inhibition,[16]; [21],-23%
same,inhibition,"[16]; single agent, at 5 µM",-29.9%
same,inhibition,[17]; at 0.5 µM,0.47% (inactive)
same,inhibition,[17]; [19],4.81%
same,inhibition,[17]; [20],-4%
same,inhibition,"[17]; single agent, at 0.05 µM",-33.2%
same,inhibition,"[17]; single agent, at 5 µM",12%
